We go through 8 compounds from PubChem BioAssay (NCI).

Molecules are shown by their SMILES. The panel holds about 83,000 compounds, 20% with a hit somewhere; the sample as a whole holds those more often.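 Treatment: one concentration, 48 hours, 96-well format. Scoring: percent growth, with anything below 10 considered active.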 A number with no mark means an inactive call. Activity calls are given as the source filed them.

Some test systems named below: HCT-15 colon; HT29 colon; SNB-75 CNS; SNB-19 CNS; U251 CNS; PC-3 prostate; SK-MEL-5 melanoma; UACC-62 melanoma; LOX IMVI melanoma; SK-MEL-28 melanoma; SK-MEL-2 melanoma; EKVX NSCLC; SN12C renal; UO-31 renal; ACHN renal; A498 renal; CCRF-CEM leukemia; MOLT-4 leukemia; CAKI-1 renal; TK-10 renal.
What all share (test): NCI-60 one-dose screen, 48 h (100 = growth as untreated, 0 = no growth, -100 = all killed)
Details in all cases: 10 µM unless noted

Turning to `CN(C)CCCn1c2c(c3ccc(-c4ccn[nH]4)cc3c1=O)C(=O)c1ccccc1-2`, the growth with HCT-15 colon was 10.9%; with HT29 colon, 15.5%; in the assay on SNB-75 CNS, 53.1%; in the assay with SNB-19 CNS, 22.7%; in the assay with U251 CNS, 16.9%; in the assay with PC-3 prostate it was 52.3%. For the same compound, the growth was 31.5% in the assay on SK-MEL-5 melanoma; 50.3% with UACC-62 melanoma; 15% in the assay with LOX IMVI melanoma; 89.8% with SK-MEL-28 melanoma; 121% in the assay on SK-MEL-2 melanoma; 34.2% in the assay on EKVX NSCLC. Further, the growth in the assay on SN12C renal was 5.41% (active); in the assay with UO-31 renal it was 25.5%; in the assay with ACHN renal it was -28.9% (active); in the assay with A498 renal it was 52.4%; in the assay on CCRF-CEM leukemia, 0.484% (active); with MOLT-4 leukemia, -0.72% (active).
On to `CC(C)(C)OC(=O)N1C/C(=C\c2ccoc2)C(=O)/C(=C/c2ccoc2)C1`, for which the growth in the assay with HCT-15 colon is 99.6%; in the assay on HT29 colon, 98%; in the assay with SNB-75 CNS, 77%; in the assay on SNB-19 CNS, 96.5%; with U251 CNS, 88.2%; in the assay with PC-3 prostate it was 89.5%. The growth is 99.8% in the assay on SK-MEL-5 melanoma; 88.3% with UACC-62 melanoma; 90.7% in the assay on LOX IMVI melanoma; 102% with SK-MEL-28 melanoma; 96.4% with SK-MEL-2 melanoma; 102% with EKVX NSCLC. In addition, the growth in the assay on SN12C renal is 97.8%; in the assay on UO-31 renal it was 74.2%; in the assay on ACHN renal, 99.6%; in the assay on CAKI-1 renal, 82.5%; in the assay on A498 renal, 74.1%; in the assay with CCRF-CEM leukemia, 16.5%. Further, in the assay on MOLT-4 leukemia, the growth is 76.1%.
On to `Nc1c(Cl)cc([N+](=O)[O-])cc1Br`, for which the growth with HCT-15 colon is 103%; with HT29 colon it was 103%; in the assay with SNB-75 CNS, 108%; in the assay on SNB-19 CNS, 116%; in the assay with U251 CNS, 101%; in the assay on PC-3 prostate, 96.1%. For the same compound, the growth with SK-MEL-5 melanoma was 98.9%; in the assay on UACC-62 melanoma it was 102%; with LOX IMVI melanoma it was 104%; with SK-MEL-28 melanoma, 110%; in the assay with SK-MEL-2 melanoma it was 121%; with EKVX NSCLC it was 89.1%. The growth is 97% with SN12C renal; 90% in the assay with UO-31 renal; 112% in the assay with ACHN renal; 85.4% in the assay on CAKI-1 renal; 104% in the assay with CCRF-CEM leukemia; 105% with MOLT-4 leukemia.
As for `CC(=O)[C@@H]1CC[C@]2(C(=O)n3ccnc3)CC[C@]3(C)[C@H](CC[C@@H]4[C@@]5(C)Cc6c([nH]c7ccccc67)C(C)(C)[C@@H]5CC[C@]43C)[C@@H]12`, the growth is 87.7% in the assay with HCT-15 colon; 81.2% in the assay with HT29 colon; 101% in the assay on SNB-75 CNS; 88.4% with SNB-19 CNS; 87.7% in the assay on U251 CNS; 63.7% in the assay with PC-3 prostate. Further, the growth with SK-MEL-5 melanoma was 94.3%; in the assay with UACC-62 melanoma it was 94.1%; in the assay with LOX IMVI melanoma, 87.2%; in the assay on SK-MEL-28 melanoma, 96%; in the assay on SK-MEL-2 melanoma, 91.2%; with EKVX NSCLC, 75.2%. Besides, the growth in the assay on SN12C renal is 94.2%; with UO-31 renal, 63.6%; with ACHN renal, 83.5%; in the assay with A498 renal, 99%; in the assay with CCRF-CEM leukemia, 99.5%; with MOLT-4 leukemia, 74.1%.
Consider `C[C@]12CCc3nc(Nc4cccc(O)c4)sc3C1=CC[C@@H]1[C@@H]2CC[C@]2(C)/C(=N\NC(N)=S)CC[C@@H]12`, for which the growth in the assay with HCT-15 colon was -29% (active); in the assay with HT29 colon, 3.21% (active); in the assay with SNB-75 CNS, 1.36% (active); in the assay with SNB-19 CNS, 57.9%; with U251 CNS it was 11.9%; in the assay on PC-3 prostate it was 20.1%. For the same compound, the growth in the assay with SK-MEL-5 melanoma is 36.7%; in the assay with UACC-62 melanoma it was 73.1%; in the assay on LOX IMVI melanoma, -73.8% (active); with SK-MEL-28 melanoma, 9.46% (active); with SK-MEL-2 melanoma it was 40.8%; in the assay with EKVX NSCLC it was 65.9%. In addition, the growth in the assay with UO-31 renal was -37.1% (active); in the assay on TK-10 renal, 20.1%; in the assay on ACHN renal, -54.1% (active); in the assay on CAKI-1 renal, 36.4%; with A498 renal, 97.5%; in the assay with CCRF-CEM leukemia it was 1.64% (active). Further, the growth in the assay on MOLT-4 leukemia was 5.41% (active).
Regarding `C=C1C(=O)O[C@H]2[C@H]1CC/C(COC(=O)CCCCCC(=O)OC/C1=C/CC[C@@]3(C)O[C@H]3[C@H]3OC(=O)C(=C)[C@@H]3CC1)=C\CC[C@@]1(C)O[C@@H]21`, the growth in the assay on HCT-15 colon is 0.552% (active); with HT29 colon, 3.42% (active); with SNB-75 CNS, 46.5%; with SNB-19 CNS, 62.4%; in the assay on U251 CNS it was 47.8%; in the assay on PC-3 prostate it was 29.8%. In addition, the growth was 26.3% in the assay with SK-MEL-5 melanoma; 8.53% (active) in the assay on UACC-62 melanoma; -53.5% (active) in the assay with LOX IMVI melanoma; 18.5% with SK-MEL-28 melanoma; 55.7% with SK-MEL-2 melanoma; 19.9% in the assay with EKVX NSCLC. Moreover, the growth in the assay on SN12C renal was 0.951% (active); in the assay on UO-31 renal, -32.1% (active); in the assay on ACHN renal, -25.7% (active); with A498 renal it was 90.5%; in the assay on CCRF-CEM leukemia, 4.16% (active); in the assay with MOLT-4 leukemia, 0.768% (active).
`CC1(C)CCCN1CCCN1c2ccccc2Sc2ccc(Cl)cc21`: the growth with HCT-15 colon is 50.7%; in the assay with HT29 colon, 26.4%; in the assay on SNB-75 CNS it was 91%; with SNB-19 CNS, 69.1%; in the assay with U251 CNS, 58.3%; in the assay with PC-3 prostate, 52.6%. The growth with SK-MEL-5 melanoma was 2.18% (active); with UACC-62 melanoma, 75.6%; in the assay with LOX IMVI melanoma it was 57.9%; with SK-MEL-28 melanoma, 72%; in the assay on SK-MEL-2 melanoma, 117%; with EKVX NSCLC, 61.5%. Besides, the growth was 42.3% in the assay on UO-31 renal; 84.6% with TK-10 renal; 61.8% with ACHN renal; 60% in the assay on CAKI-1 renal; 61.7% in the assay on A498 renal; 41.7% with CCRF-CEM leukemia. Moreover, the growth with MOLT-4 leukemia was 41.7%.
In the case of `COc1cc2nc(-c3ccc(C(F)(F)F)cc3)cc(OCCCN3CCCCC3)c2cc1OC`, the growth is 9.99% (active) in the assay on HCT-15 colon; 15.8% in the assay with HT29 colon; -10.6% (active) in the assay on SNB-75 CNS; 62.5% with SNB-19 CNS; 49.6% in the assay with U251 CNS; 43.2% in the assay with PC-3 prostate. In addition, the growth is 15.5% in the assay on SK-MEL-5 melanoma; -34.7% (active) in the assay on UACC-62 melanoma; -28.5% (active) in the assay on LOX IMVI melanoma; 51.4% in the assay on SK-MEL-28 melanoma; 61.4% in the assay with SK-MEL-2 melanoma; 69.4% in the assay with EKVX NSCLC. Besides, the growth was 45.7% in the assay on SN12C renal; 30.5% with UO-31 renal; 38.2% in the assay with ACHN renal; 0.476% (active) in the assay with CAKI-1 renal; 42.4% with CCRF-CEM leukemia; 35.8% in the assay with MOLT-4 leukemia.
